# CTSL1 counter: counter-screen for PFM18AAP inhibitors: inhibitors of F. hepatica cathepsin L1; recombinant F. hepatica cathepsin L1, Z-Leu-Arg-MCA fluorescence; inhibition, % at 5.96 µM; hit rate 0.49% among 300,000;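 active = inhibition above the mean of all tested compounds plus 3 SD, set per screening campaign, cut at about 17% in these data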;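 note: 0% = plate median of test compound wells and 100% = 1 µM Z-Phe-Ala-diazomethylketone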
# HNF4A DNA FP: change in binding of human HNF4 alpha to DNA; P41235; HNF4a-FITC DNA binding, fluorescence polarization, 1 h; activity change, % at 10 µM; hit rate 0.3% among 360,000; AID 1224865; in the data active = activity change above about 30%, passing the limit was not always enough
# CendR NRP1 mod: NRP-1/CendR interaction modulation. O14786. FAM-RPARPAR peptide binding to NRP-1, fluorescence polarization. inhibition, % at 25 µM. hit rate 0.85% among 360,000;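 active = inhibition or corrected inhibition above about 18%, plus a signal ratio from 0.5 to 1.5, limit read from the data, passing the limit was not always enough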
# TPT1 inh: C. albicans TPT1 enzyme inhibition | hit rate 0.81% among 300,000 | recombinant caTPT1, FP RNA substrate dephosphorylation | AID 1962 | inhibition, % at 5 µM;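 active = inhibition above the mean of all tested compounds plus 3 SD, set per screening campaign, cut at about 24% in these data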;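 note: plate controls were DMSO alone for no effect and ferristatin control at 100 nM for full effect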
# PHOSPHO1 block: blocks human PHOSPHO1 phosphatase activity; Q8TCT1; recombinant PHOSPHO1, absorbance phosphatase assay; inhibition, % at 13.3 µM; hit rate 1.1% among 290,000; in the data active = inhibition above about 60%
# Rpn11 inh: blocks the human proteasome subunit Rpn11; human 26S proteasome, Ub4-pepOG fluorescence polarization; 20S core pre-blocked with epoxomicin; AID 588493; inhibition, % at 20 µM; O00487; hit rate 0.59% among 360,000;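 active = inhibition at 20 µM, scaled to each plate's controls, above about 33%, limit read from the data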
# Target sequence (O00487 whole entry, looked up): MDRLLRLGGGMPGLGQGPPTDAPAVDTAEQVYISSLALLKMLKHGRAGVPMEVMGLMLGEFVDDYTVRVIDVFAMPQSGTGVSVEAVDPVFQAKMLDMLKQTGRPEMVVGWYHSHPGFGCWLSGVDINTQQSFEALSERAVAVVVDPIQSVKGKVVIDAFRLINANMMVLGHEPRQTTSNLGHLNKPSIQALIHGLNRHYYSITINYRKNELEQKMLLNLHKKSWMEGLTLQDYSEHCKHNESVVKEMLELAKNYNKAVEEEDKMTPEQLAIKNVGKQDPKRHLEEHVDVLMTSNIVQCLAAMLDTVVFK
# caTPT1 confirm: confirmation of Candida albicans TPT1 inhibitors; inhibition, % at 5 µM; shares compounds with TPT1 inh; recombinant caTPT1, fluorescence polarization, RNase T1 coupled; hit rate 74% among 2,400;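 active = inhibition above the primary screen limit, the mean inhibition of all tested compounds plus 3 SD, cut at about 25% in these data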
# RNase T1 counter: blocks Aspergillus oryzae RNase T1, a TPT1 counter-screen; RNase T1 cleavage, fluorescence polarization, 1536-well; inhibition, % at 5 µM; hit rate 83% among 2,400; shares compounds with TPT1 inh;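 active = inhibition above the solvent-only control well mean plus 3 SD, limit set per screening run, cut at about 23% in these data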;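 note: plate controls were DMSO wells with enzyme for no effect and wells without RNase T1 for full effect; inhibitors block cleavage so intact labeled substrate keeps polarization high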
# Target sequence (P00651 whole entry, looked up): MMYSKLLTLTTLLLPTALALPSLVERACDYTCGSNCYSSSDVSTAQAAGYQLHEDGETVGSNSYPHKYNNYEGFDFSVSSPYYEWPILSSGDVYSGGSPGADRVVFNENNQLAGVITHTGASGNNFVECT
# * = called active by the depositor; x = not tested or not shown. Compounds with a hit are over-represented: about 3.3% of the library has one in this group of screens.
SMILES,CTSL1 counter,HNF4A DNA FP,CendR NRP1 mod,TPT1 inh,PHOSPHO1 block,Rpn11 inh,caTPT1 confirm,RNase T1 counter
Cc1ccc(/C=C2/C(=O)NC(=O)N(CCc3ccc(F)cc3)C2=O)o1,2,1,-24,27*,18,10,6,14
Cc1ccc(-n2c(O)c(/C=C/C=Nc3ccccc3)c(=O)[nH]c2=O)cc1,9,71*,121,134*,2,28,51*,48*
CC(=O)c1c(O)n(C)c(=S)n(-c2ccccc2)c1=O,3,26,-102,45*,28,33,30*,40*
C=CCN1C(=O)/C(=C/c2ccc(N3CCOCC3)o2)C(=O)NC1=S,4,80*,-173,121*,0,x,143*,137*
Cc1c2cnn(CC(=O)N3CCC4(CC3)OCCO4)c(=O)c2c(C)n1Cc1cccc(Cl)c1,-3,-2,5,0,-31,-8,x,x
COc1ccc(-n2c(C)nc3ccccc3c2=O)c([N+](=O)[O-])c1,2,-3,-6,-1,18,0,x,x
COc1ccc(-c2ccc3c(c2)CN(C(=O)CCc2ccccc2)Cc2cnnn2-3)cc1,x,-2,-3,x,x,-3,x,x
COC(=O)C1=C(c2ccc(Cl)c(C(F)(F)F)c2)C[C@@H]2CC[C@H]1N2C(=O)NCCCOC(C)C,x,4,2,x,x,1,x,x
CCCCn1c(=O)c(C=Nc2cccnc2Cl)c(O)n(CCCCl)c1=O,0,-2,-7,30*,-9,17,9,14
CCC(=O)c1ccc(OC)c(OC)c1,1,-1,9,4,-9,0,x,x
COc1ccc(-n2c(O)c(/C=C/C=Nc3ccccc3)c(=O)[nH]c2=O)cc1,-1,177,124,178*,9,x,196*,177*
CN1C(=O)C(=Cc2ccc(SC3CCCCC3)o2)C(=O)N(C)C1=O,0,-3,-11,8,18,10,x,x
COc1cccc2c1N=C1CCCC3CN(C(C)=O)CCC123 (configuration not stated),x,-6,14,x,x,5,x,x
Cc1cccc(N2C(=O)NC(=O)/C(=C\c3ccc(N4CCOCC4)cc3)C2=O)c1,3,0,-12,11,16,-1,x,x
Cc1cc(C)c(Cn2c(C(=O)O)c(C=O)c3ccccc32)c(C)c1,6,106,88,53*,26,x,118*,120*
COc1cc(OC)c(OC)cc1/C=C1/C(=O)NC(=O)N(Cc2ccccc2)C1=O,0,-1,-11,26*,28,0,30*,41*
CCn1c(O)c(C=NCCN2CCOCC2)c(=O)n(CC)c1=S,-4,3,-10,38*,24,14,19,27*
CCN1C(=O)NC(=O)/C(=C/c2cc(C)n(-c3sc(C)c(C)c3C#N)c2C)C1=O,5,2,-35,20,10,10,x,x
CC1NC(=O)NC(=O)C1Br (configuration not stated),x,-1,36*,x,x,0,x,x
O=[N+]([O-])/C=C/c1c(Cl)cccc1Cl,x,2,-6,x,x,2,x,x
O=C1CN=C(c2ccccc2)c2c(sc3c2CCCC3)N1,2,1,2,0,5,3,x,x
C[N+]12CCC(CC1)C(C#N)(N1CCOCC1)C2 (configuration not stated),-2,3,3,2,101*,-3,x,x
COC(=O)C1=C(c2ccccc2OCc2ccccc2)C[C@@H]2CC[C@H]1N2C(=O)NCc1ccc([N+](=O)[O-])cc1,x,3,8,x,x,3,x,x
O=C1NC(=S)N(c2ccc(Br)cc2)C(=O)/C1=C/N1CCN(C(=O)c2ccco2)CC1,8,49*,-175,86*,21,x,37*,52*
COC(=O)C1=C(c2ccc(OC)c(OC)c2)C[C@@H]2CC[C@H]1N2C(=O)NCc1ccco1,x,2,-2,x,x,-3,x,x
SMILES,CTSL1 counter,HNF4A DNA FP,CendR NRP1 mod,TPT1 inh,PHOSPHO1 block,Rpn11 inh,caTPT1 confirm,RNase T1 counter
Cc1ccc(N2C(=O)NC(=O)/C(=C\c3ccc([N+](=O)[O-])o3)C2=O)cc1,0,x,x,29*,-48,x,50*,21
O=C1NC(=O)C(=Cc2ccc(N3CCOCC3)o2)C(=O)N1,6,138,-225,180*,11,x,146*,144*
CC(=O)c1ccc2c(c1)C1C(Cl)C(Sc3ccccc3[N+](=O)[O-])CC1C(C(=O)O)N2 (configuration not stated),0,-24,31*,-3,-16,-12,x,x
Cc1ccc(OC(=O)N(C)C[C@H]2OCc3cnnn3CCCC(=O)N([C@@H](C)CO)C[C@H]2C)cc1,x,-8,-7,x,x,-5,x,x
COc1ccc(/C=C2/C(=O)N(Cc3ccco3)C(=O)N(C(C)C)C2=O)cc1,-3,24,-330,57*,-16,171*,13,18
O=c1[nH]c(=S)n(-c2ccc(Cl)cc2)c(O)c1C=Nc1ccc(N2CCOCC2)cc1,-1,2,28,30*,18,-38,-49,-33
Cn1c(O)c(C=NCCN2CCOCC2)c(=O)n(C)c1=S,0,0,0,-1,4,-4,x,x
Cc1ccc(N2C(=O)NC(=O)/C(=C\c3cc(C)n(-c4sc5c(c4C#N)CCCC5)c3C)C2=O)cc1,3,-6,-138,26*,-6,32,36*,50*
COc1ccc(N2CCN(Cc3nc4ccccc4[nH]3)CC2)cc1,17*,0,3,0,32,3,x,x
O=C(O)c1cccc2c1NC(C(=O)O)C1CC(Sc3ccccc3[N+](=O)[O-])C(Cl)C21 (configuration not stated),-1,-54,14,4,62*,-29,x,x
Cc1cc(/C=C2/C(=O)NC(=O)N(Cc3ccco3)C2=O)c(C)n1-c1ccccc1,-3,-4,-16,23,-2,12,x,x
O=c1[nH]c(=O)n(-c2ccccc2)c(O)c1/C=C/C=Nc1ccccc1,4,151,101,157*,-11,x,166*,160*
COC(=O)[C@@H]1N=C(c2ccc(OC)cc2)O[C@]12C(=O)N(Cc1ccc(OC)cc1)c1ccccc12,x,0,2,x,x,x,x,x
N#CC1C(C#N)C2CCC1C1C2N1c1ccccc1 (configuration not stated),x,-1,-3,x,x,0,x,x
CN(C)c1ccc([N+](=O)[O-])c([N+](=O)[O-])c1,x,3,29*,x,x,4,x,x
CCCCCn1c(=O)c(C(=O)Nc2ccccc2Cl)c(O)c2ccccc21,-2,2,-2,-2,14,-10,x,x
NNC(=O)c1nc[nH]c1C(=O)Nc1ccc(Cl)cc1C(=O)c1ccccc1,x,-1,7,x,34,8,x,x
C=CCN1C(=O)NC(=O)/C(=C\c2ccc(-c3ccccc3[N+](=O)[O-])o2)C1=O,4,1,-8,-4,6,0,x,x
O=C(CN1CCN(Cc2cccc(Cl)c2)C1=O)N1CCC2(CC1)OCCO2,2,0,7,-3,-2,4,x,x
